Assay results from PubChem BioAssay AID1159580 (chemical genetic matrix, 2015).
Several values for one entry are separate records, joined by “and”; a condition that tells them apart may be missing. Identical values can stand only once. About 2,000 (36%) of roughly 5,500 compounds were called active. Not shown: some 18% with an inconclusive outcome. Cut-off read from the data, not from the text of the source: active = normalized growth mostly below about 0.91 (no sharp cut-off); inconclusive = no clear call, values can overlap the other calls; inactive = mostly above about 0.92. Some of the results follow.

Experiment: chemical genetic growth profiling, strain panel (AID 1159580);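 note: tested at 20 µM; growth read once vehicle control cultures reached saturation at 30 °C; 1 = growth at the plate median or of vehicle wells; lower values mean less growth of the strain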
Details: S. cerevisiae deletion strains, growth OD

Measured: normalized growth

CC1(C)C2CC[C@]3(C)C(C(=O)C=C4[C@@H]5C[C@@](C)(C(=O)O)CC[C@]5(C)CC[C@]43C)[C@@]2(C)CC[C@@H]1OC(=O)CCC(=O)O (stereo partly drawn)
inactive: locus YAL021C, strain ccr4, active compounds read low 0.968 | locus YAL026C, strain drs2, active compounds read low 0.981 | locus YAL030W, strain snc1, active compounds read low 1 | locus YBL061C, strain skt5, active compounds read low 0.99 | locus YBR009C, strain hhf1, active compounds read low 1 | locus YBR021W, strain FUR4, active compounds read low 0.981 | locus YBR023C, strain chs3, active compounds read low 0.983 | locus YBR171W, strain sec66, active compounds read low 0.975 | locus YBR229C, strain ROT2, active compounds read low 1 | locus YBR231C, strain swc5, active compounds read low 0.996 | locus YBR279W, strain paf1, active compounds read low 0.976 | locus YCL011C, strain gbp2, active compounds read low 0.963 | locus YCL016C, strain dcc1, active compounds read low 0.979 | locus YCL029C, strain bik1, active compounds read low 0.973 | locus YCL069W, strain vba3, active compounds read low 1.02 | locus YCR088W, strain abp1, active compounds read low 0.985 | locus YDL005C, strain med2, active compounds read low 0.994 | locus YDL035C, strain GPR1, active compounds read low 0.968 | locus YDL040C, strain nat1, active compounds read low 0.988 | locus YDL074C, strain BRE1, active compounds read low 1.02 | locus YDL101C, strain DUN1, active compounds read low 1 | locus YDL134C, strain PPH21, active compounds read low 0.966 | locus YDL185W, strain tfp1, active compounds read low 0.958 | locus YDL192W, strain arf1, active compounds read low 0.989 | locus YDR001C, strain nth1, active compounds read low 0.983 | locus YDR069C, strain doa4, active compounds read low 0.938 | locus YDR101C, strain arx1, active compounds read low 0.994 | locus YDR137W, strain rgp1, active compounds read low 0.911 | locus YDR159W, strain sac3, active compounds read low 0.909 | locus YDR162C, strain NBP2, active compounds read low 0.954 | locus YDR195W, strain ref2 1 | locus YDR297W, strain sur2, active compounds read low 0.995 | locus YDR318W, strain mcm21, active compounds read low 0.972 | locus YDR334W, strain swr1, active compounds read low 0.991 | locus YDR335W, strain msn5, active compounds read low 0.979 | locus YDR388W, active compounds read low 1 | locus YDR392W, strain spt3, active compounds read low 0.873 | locus YDR502C, strain sam2, active compounds read low 0.99 | locus YEL003W, strain gim4, active compounds read low 0.992 | locus YEL037C, strain rad23, active compounds read low 0.986 | locus YEL061C, strain CIN8 (second series), active compounds read low 0.988 | locus YEL061C, strain CIN8, active compounds read low 0.999 | locus YER015W, strain faa2, active compounds read low 0.989 | locus YER016W, strain bim1, active compounds read low 0.975 | locus YER110C, active compounds read low 0.982 | locus YER111C, strain swi4, active compounds read low 0.968 | locus YER155C, strain BEM2 (second series), active compounds read low 1.02 | locus YER155C, strain BEM2, active compounds read low 1 | locus YER167W, strain BCK2, active compounds read low 0.99 | locus YFR010W, strain ubp6, active compounds read low 1.01 | locus YGL078C, strain dbp3, active compounds read low 0.98 | locus YGL086W, strain mad1, active compounds read low 0.999 | locus YGL167C, strain pmr1, active compounds read low 0.987 | locus YGL173C, strain kem1, active compounds read low 0.999 | locus YGL227W, strain vid30, active compounds read low 0.982 | locus YGL240W, strain doc1, active compounds read low 0.992 | locus YGL248W, strain PDE1, active compounds read low 1.02 | locus YGL253W, strain hxk2, active compounds read low 0.963 | locus YGR078C, strain PAC10, active compounds read low 1.03 | locus YGR135W, strain pre9, active compounds read low 0.96 | locus YGR229C, strain SMI1, active compounds read low 0.999 | locus YGR252W, strain gcn5, active compounds read low 1.04 | locus YHR013C, strain ard1, active compounds read low 0.995 | locus YHR027C, strain rpn1, active compounds read low 1 | locus YHR030C, strain SLT2, active compounds read low 0.984 and 1.06 | locus YHR079C, strain IRE1 (second series), active compounds read low 0.979 | locus YHR079C, strain IRE1, active compounds read low 1.08 | locus YHR094C, strain hxt1, active compounds read low 0.987 | locus YHR129C, strain ARP1, active compounds read low 0.991 | locus YHR142W, strain chs7, active compounds read low 0.955 | locus YHR200W, strain rpn10, active compounds read low 0.958 | locus YIL066C, strain RNR3, active compounds read low 0.983 | locus YIL073C, strain SPO22, active compounds read low 0.91 | locus YIL125W, strain kgd1, active compounds read low 1 | locus YIR030C, strain dcg1, active compounds read low 0.98 | locus YJL092W, strain hpr5, active compounds read low 1 | locus YJL095W, strain BCK1 (second series), active compounds read low 1 | locus YJL095W, strain BCK1, active compounds read low 1.03 | locus YJL115W, strain asf1, active compounds read low 0.983 | locus YJL129C, strain trk1, active compounds read low 0.936 | locus YJL134W, strain LCB3, active compounds read low 0.99 | locus YJL154C, strain vps35, active compounds read low 0.987 | locus YJL164C, strain tpk1, active compounds read low 0.982 | locus YJL166W, strain qcr8, active compounds read low 0.999 | locus YJL168C, strain set2, active compounds read low 0.997 | locus YJL187C, strain SWE1 (second series), active compounds read low 1.02 | locus YJR043C, strain POL32, active compounds read low 1.01 | locus YJR066W, strain TOR1, active compounds read low 1.01
